# Source: publication PMC7862700, “An all-to-all approach to the identification of sequence-specific readers for epigenetic DNA modifications on cytosine”
# Key:
# Assay in all cases: DAPPL (digital affinity profiling via proximity ligation, sequencing); 10 mM Tris-HCl pH 7.5, 50 mM NaCl, 1 mM DTT, 4% glycerol, room temperature, 30 min; GST-TFs on glutathione beads, 16-mer random dsDNA library, 0.1% formaldehyde crosslink after washing; high values mean tight binding
# Settings in all cases: protein: recombinant; tags: N-terminal GST; dsDNA, one strand shown
# ETV1 = ETV1 (Homo sapiens, UniProt P50549 1-477)
# Outline: (§1)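 The binding signal reported is, for every hexamer, its read frequency for a factor over its read frequency for the tag-only sample. Reads came from pools of yeast-expressed, GST-fused human transcription factors on glutathione beads, barcoded with DNA and mixed with that sample, which were incubated with 200 nmole of a random double-stranded 16-mer DNA library in Tris/NaCl/DTT/glycerol buffer at room temperature for 30 min. After washing, the pools were crosslinked with 0.1% formaldehyde, proximity-ligated with BsaI/T4 ligase for 1 h at 37 °C, PCR-amplified and sequenced on an Illumina NextSeq500.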
# ERF = target: T1, ERF (Homo sapiens, UniProt P50548 1-548)
# T1 sequence: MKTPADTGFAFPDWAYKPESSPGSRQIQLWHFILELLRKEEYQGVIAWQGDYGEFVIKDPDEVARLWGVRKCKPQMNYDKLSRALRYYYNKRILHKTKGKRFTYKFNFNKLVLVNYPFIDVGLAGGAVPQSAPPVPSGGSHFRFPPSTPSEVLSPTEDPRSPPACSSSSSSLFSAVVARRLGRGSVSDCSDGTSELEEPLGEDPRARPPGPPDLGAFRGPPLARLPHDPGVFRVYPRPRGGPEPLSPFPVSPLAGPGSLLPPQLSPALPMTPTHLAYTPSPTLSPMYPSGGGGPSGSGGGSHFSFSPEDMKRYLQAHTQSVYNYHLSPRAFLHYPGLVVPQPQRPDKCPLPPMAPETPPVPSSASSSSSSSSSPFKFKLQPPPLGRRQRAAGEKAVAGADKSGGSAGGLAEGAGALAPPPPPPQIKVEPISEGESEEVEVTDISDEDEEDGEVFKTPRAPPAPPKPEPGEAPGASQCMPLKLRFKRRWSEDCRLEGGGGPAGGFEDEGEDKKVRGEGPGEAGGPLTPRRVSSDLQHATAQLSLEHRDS
# Outline: as §1
# ETV3L = target: T2, ETV3L (Homo sapiens, UniProt Q6ZN32 1-361)
# T2 sequence: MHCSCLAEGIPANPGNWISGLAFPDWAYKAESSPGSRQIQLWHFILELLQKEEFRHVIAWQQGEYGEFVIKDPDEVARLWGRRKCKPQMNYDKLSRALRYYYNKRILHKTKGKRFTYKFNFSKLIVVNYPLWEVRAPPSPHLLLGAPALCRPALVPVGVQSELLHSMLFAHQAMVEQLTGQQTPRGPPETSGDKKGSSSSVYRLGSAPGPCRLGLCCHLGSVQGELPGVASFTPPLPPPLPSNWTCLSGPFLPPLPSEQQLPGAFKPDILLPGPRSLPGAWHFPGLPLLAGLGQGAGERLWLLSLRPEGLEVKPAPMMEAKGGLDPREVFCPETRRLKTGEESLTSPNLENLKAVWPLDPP
# Outline: as §1
# ETS2 = target: T3, ETS2 (Homo sapiens, UniProt P15036 1-469)
# T3 sequence: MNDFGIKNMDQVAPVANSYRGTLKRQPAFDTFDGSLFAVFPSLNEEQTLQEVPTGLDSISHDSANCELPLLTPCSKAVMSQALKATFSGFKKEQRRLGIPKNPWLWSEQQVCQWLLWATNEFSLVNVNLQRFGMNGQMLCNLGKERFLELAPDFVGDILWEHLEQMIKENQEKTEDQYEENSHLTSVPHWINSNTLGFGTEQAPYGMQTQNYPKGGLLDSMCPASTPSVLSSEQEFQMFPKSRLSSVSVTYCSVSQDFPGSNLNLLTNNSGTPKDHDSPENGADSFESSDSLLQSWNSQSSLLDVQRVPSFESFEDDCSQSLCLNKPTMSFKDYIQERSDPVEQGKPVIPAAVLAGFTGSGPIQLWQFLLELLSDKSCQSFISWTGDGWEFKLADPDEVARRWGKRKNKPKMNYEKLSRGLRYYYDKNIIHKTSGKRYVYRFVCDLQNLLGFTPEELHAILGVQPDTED
# Outline: as §1
# SPDEF = target: T4, SPDEF (Homo sapiens, UniProt O95238 1-335)
# T4 sequence: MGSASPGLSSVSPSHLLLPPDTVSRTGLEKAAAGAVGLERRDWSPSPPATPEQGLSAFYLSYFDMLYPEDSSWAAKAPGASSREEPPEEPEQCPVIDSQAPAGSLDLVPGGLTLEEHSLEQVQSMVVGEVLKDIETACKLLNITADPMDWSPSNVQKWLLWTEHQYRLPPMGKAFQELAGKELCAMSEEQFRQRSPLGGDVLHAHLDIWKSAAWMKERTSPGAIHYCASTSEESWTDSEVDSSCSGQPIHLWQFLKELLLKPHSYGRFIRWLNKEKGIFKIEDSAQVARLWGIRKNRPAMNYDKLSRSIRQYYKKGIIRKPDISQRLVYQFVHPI
# Outline: as §1
# ETV7 = target: T5, ETV7 (Homo sapiens, UniProt Q9Y603 1-341)
# T5 sequence: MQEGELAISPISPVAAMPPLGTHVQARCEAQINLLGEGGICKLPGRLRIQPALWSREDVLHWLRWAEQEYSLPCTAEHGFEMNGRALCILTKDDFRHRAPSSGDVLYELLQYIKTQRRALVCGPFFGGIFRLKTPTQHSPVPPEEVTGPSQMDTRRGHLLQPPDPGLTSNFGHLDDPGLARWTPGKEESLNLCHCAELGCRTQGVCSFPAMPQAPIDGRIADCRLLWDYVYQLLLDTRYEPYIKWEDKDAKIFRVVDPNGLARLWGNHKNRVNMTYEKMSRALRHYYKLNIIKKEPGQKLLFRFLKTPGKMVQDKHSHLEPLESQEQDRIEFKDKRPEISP
# Outline: as §1
# ELF5 = target: T6, ELF5 (Homo sapiens, UniProt Q9UKW6-2 1-255)
# T6 sequence: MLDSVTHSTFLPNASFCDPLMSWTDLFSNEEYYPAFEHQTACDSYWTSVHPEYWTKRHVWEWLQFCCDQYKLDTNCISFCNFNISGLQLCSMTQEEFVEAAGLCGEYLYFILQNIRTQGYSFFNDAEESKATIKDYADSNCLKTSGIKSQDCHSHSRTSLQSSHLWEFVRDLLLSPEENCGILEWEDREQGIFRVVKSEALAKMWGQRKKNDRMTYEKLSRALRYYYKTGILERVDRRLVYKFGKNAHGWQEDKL
# Outline: as §1
# ETV3 = target: T7, ETV3 (Homo sapiens, UniProt P41162-2 1-143)
# T7 sequence: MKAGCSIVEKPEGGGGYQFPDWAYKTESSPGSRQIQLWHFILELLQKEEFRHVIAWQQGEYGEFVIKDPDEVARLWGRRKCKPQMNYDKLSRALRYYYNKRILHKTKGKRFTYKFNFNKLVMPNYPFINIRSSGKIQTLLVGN
# Outline: as §1
# ETV6 = ETV6 (Homo sapiens, UniProt P41212 1-452)
# Outline: as §1
# ETV1, sequence (P50549 whole entry, the tested form may be a part): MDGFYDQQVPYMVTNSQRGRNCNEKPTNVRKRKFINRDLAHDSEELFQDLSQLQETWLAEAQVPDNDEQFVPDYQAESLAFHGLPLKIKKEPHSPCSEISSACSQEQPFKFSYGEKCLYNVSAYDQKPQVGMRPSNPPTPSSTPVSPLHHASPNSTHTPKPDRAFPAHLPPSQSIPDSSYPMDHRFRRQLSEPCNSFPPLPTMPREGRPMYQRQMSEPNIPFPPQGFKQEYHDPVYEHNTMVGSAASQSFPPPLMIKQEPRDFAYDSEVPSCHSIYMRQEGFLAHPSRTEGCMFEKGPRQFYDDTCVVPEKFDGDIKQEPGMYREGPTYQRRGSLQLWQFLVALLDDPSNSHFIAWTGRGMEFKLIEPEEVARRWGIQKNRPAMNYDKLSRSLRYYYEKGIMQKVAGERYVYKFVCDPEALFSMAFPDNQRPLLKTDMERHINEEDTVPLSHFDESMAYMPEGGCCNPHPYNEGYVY
# ETV6, sequence (P41212 whole entry): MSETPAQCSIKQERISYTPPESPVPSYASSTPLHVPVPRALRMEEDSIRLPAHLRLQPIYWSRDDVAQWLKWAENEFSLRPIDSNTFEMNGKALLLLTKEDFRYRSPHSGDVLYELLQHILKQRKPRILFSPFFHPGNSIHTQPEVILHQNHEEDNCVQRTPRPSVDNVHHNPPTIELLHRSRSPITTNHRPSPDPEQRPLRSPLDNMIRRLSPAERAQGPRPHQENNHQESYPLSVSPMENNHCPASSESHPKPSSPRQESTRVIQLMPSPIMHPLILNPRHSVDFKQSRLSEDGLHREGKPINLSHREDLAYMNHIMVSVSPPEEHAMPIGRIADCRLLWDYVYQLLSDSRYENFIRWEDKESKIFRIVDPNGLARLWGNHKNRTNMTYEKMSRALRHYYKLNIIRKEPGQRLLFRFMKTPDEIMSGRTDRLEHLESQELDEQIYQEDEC
sequence,measurement,setting,value
AGCTTA,binding signal,ETV1,"1.23 fold enrichment (6-mer frequency, TF over GST control)"
same,binding signal,ERF,"1.2 fold enrichment (6-mer frequency, TF over GST control)"
same,binding signal,ETV3L,"1.08 fold enrichment (6-mer frequency, TF over GST control)"
same,binding signal,ETS2,"1.15 fold enrichment (6-mer frequency, TF over GST control)"
same,binding signal,SPDEF,"1.17 fold enrichment (6-mer frequency, TF over GST control)"
same,binding signal,ETV7,"1.15 fold enrichment (6-mer frequency, TF over GST control)"
same,binding signal,ELF5,"1.08 fold enrichment (6-mer frequency, TF over GST control)"
same,binding signal,ETV3,"1.17 fold enrichment (6-mer frequency, TF over GST control)"
same,binding signal,ETV6,"1.05 fold enrichment (6-mer frequency, TF over GST control)"
